Here are results for 25 molecules from paper PMC12136788.

B1: chr2:27118074:27118075:-_ENSMUSG00000009621_ENSMUST00000056176|mus_mus|motif|central (ssRNA)
RNA: GGGAGUUCUACAGUCCGACGAUCCACAGAUAUAUAAUGGGAGACUUAGAUGAAAUAAUUACAACUUCCCCUCCCCCUUCGGAAAUACAAACAGAUAAAACAUAACAGGACAAAAAAAGCUACAACAACAGAAAAACAAACAGACAACAGAGGAUUGAGCAUCA
B2: chr15:12269436:12269437:+_ENSMUSG00000022200_ENSMUST00000059680|mus_mus|motif|central (ssRNA)
RNA: GGGAGUUCUACAGUCCGACGAUCUAAAAGACUUUUUCUUCUCAUUCCACAAGCCUCUAACUGUAACCUUCCUCUCAAAGCGGAUUCAAUUAACAUACAGCCACGUAAUCCAGAUGAUAUACAGUCAUUCCAAAAUGAUGUGUACAACAGAGGAUUGAGCAUCA
B3: chr2:27118074:27118075:-_ENSMUSG00000009621_ENSMUST00000056176|mus_mus|FALSE|FALSE (ssRNA)
RNA: B1 RNA with G80U, G81A
B4: chr16:94690093:94690094:+_ENSMUSG00000040785_ENSMUST00000117648|mus_hu|mus_mus_mus_hu_True|1_48 (ssRNA)
RNA: GGGAGUUCUACAGUCCGACGAUCGGGCUGGGAUGACGGACACACAGCCUCGAUUCCAGGGGGAAAAAGUCUUAGUCGAUACUAAUUUAAAAAGUAUAAUGAUUUUUGAAAAUCAGAUUACAUCUAUAAAAGAUGAAAGCACUUCAACAGAGGAUUGAGCAUCA
B5: chr1:235506153:235506154:+_ENSG00000152904_ENST00000391855|hu_mus|FALSE|FALSE (ssRNA)
RNA: GGGAGUUCUACAGUCCGACGAUCGAAGACAGCUACACUUACAUAUAAUAAAUAAAUCUUAAAAAAAAAAAAAAGAAAAGAUAAAUGGGAUGAAGCCACUCCUCAUUUUCAACUGAAAGAAGCUACUGAGUCUAAUCCAGAAAGCAACAGAGGAUUGAGCAUCA
B6: chr5:145543945:145543946:-_ENSG00000133706_ENST00000545646|hu_hu|hu_hu_hu_mus_True|1_108 (ssRNA)
RNA: GGGAGUUCUACAGUCCGACGAUCCUGAAUAGCCAGUGGUGGGAAAUAAUCAAGCCAGUGCUCUGCUUCAGAAAACUUCACUAUGUCGUCAUCAGAGAGCCCAAGGGAUUUCAUAAUGUCCCACUGGUACUUAGAAGAUCCAGCCAACAGAGGAUUGAGCAUCA
B7: chr14:62194323:62194324:+_ENSG00000100644_ENST00000337138|hu_mus|motif|central (ssRNA)
RNA: GGGAGUUCUACAGUCCGACGAUCUCUUUCAUCACAGUAAGAAAAUUUCAUAUCGAGGCUGUGUCGACUGAGAAAUGUCUUGCGGUCGGAAGGAAUUUCAAUAUUUGACGGAUGAGGAAUGGGUUCACAAAUCAGCACCAAGCACAACAGAGGAUUGAGCAUCA
B8: chrX:15845472:15845473:-_ENSG00000182287_ENST00000329235|hu_mus|motif|central (ssRNA)
RNA: GGGAGUUCUACAGUCCGACGAUCCCACAAGAAGUCAUCAGCAAGGGAGGACAGUUAUGUCAGUCCAAUUUCUUCAAGAACACGGCGUGGGGUUUCAGCUUCUUUUGCAUCCUCCUGCAGGAGAUCGGCCUGCUCAAUUGCUUUCAACAGAGGAUUGAGCAUCA
B9: chr17:8508246:8508247:-_ENSG00000133026_ENST00000269243|hu_hu|motif|central (ssRNA)
RNA: GGGAGUUCUACAGUCCGACGAUCGUACAUUUCAAUAAUAUUCUCAGAGUAAAUUGGAAGAUUCUUGUAAGGGUUUAUAACGGCACAGAAGAGUCCAGAAUAAGUAUAGAUUAGUCCUGAAUAGUAGCGAUCCUUCAGAUUAUGCAACAGAGGAUUGAGCAUCA
B10: chr17:39847130:39847131:+_ENSG00000173812_ENST00000469257|hu_mus|motif|central (ssRNA)
RNA: GGGAGUUCUACAGUCCGACGAUCAUUACAUUAUACAAGCUGUGAGGUUUUUAAACUUGUGACAAGGGACAGAAGGGAAAUUCGGCUCAUUGCAAGGAAAUCCUCACUUAAGCUUCAGAGAGCCACAAGCACUUAAAACCCAUGCAACAGAGGAUUGAGCAUCA
B11: 75584029_75587226_729_CDS_ENSG00000119638_ENST00000238616|human|control|control (ssRNA)
RNA: GGGAGUUCUACAGUCCGACGAUCCGUCUCAGCCAUGGAAUACUCAGAAUUAAGUUUCUUUGCUAGGCCAUAAUCUCCAAGUUUUAUCAGGUUUGCCUUGGUCAGAAAAAUAUUUAAUGUCUUUAUAUCUCUAUGAAGGAUUCCCAACAGAGGAUUGAGCAUCA
B12: chr19:7360422:7360423:-_ENSMUSG00000024969_ENSMUST00000032557|mus_mus|FALSE|FALSE (ssRNA)
RNA: GGGAGUUCUACAGUCCGACGAUCAUAAGGAGGACUGCCACAGAAAGUAUCCAGCUUGUUCCCAAAGGUGAAUUCGUUGCUAAAGCCAAAGUCUGCAAUCUUGAUGUUCAUAUCAGCAUCCAGGAGCAGGUUUUCUGCCUUUAGCAACAGAGGAUUGAGCAUCA
B13: chr18:86887116:86887117:+_ENSMUSG00000024647_ENSMUST00000068423|mus_mus|motif|central (ssRNA)
RNA: GGGAGUUCUACAGUCCGACGAUCCGCGUCAGCUCCGCCAUUGUUAAGGGAUUCAUGAGCAAUGAGCAAUGCCAGGUUACGGAGGGAUCCCAGAGAAUAAAUUAAAAAAAAAAAAAAAUGAAAUCCACGUUGCAAGUUUGAAGCCAACAGAGGAUUGAGCAUCA
B14: chr18:86887116:86887117:+_ENSMUSG00000024647_ENSMUST00000068423|mus_mus|FALSE|FALSE (ssRNA)
RNA: B13 RNA with G80U, G81A
B15: chr5:56168760:56168761:+_ENSG00000095015_ENST00000399503|hu_hu|motif|central (ssRNA)
RNA: GGGAGUUCUACAGUCCGACGAUCUCUAGAAAAUAAGCAGCCAACGAGUUCCAUUCCAAACACCUGAAUCCAUGGCUCAGCGGAAUCUUUGUAAGCAGGAGGGAUUUGCUGAGUUCCAUAAUGAGUAAGGUUAAAAUUGCUCUCCAACAGAGGAUUGAGCAUCA
B16: 9136497_9143069_760_3pUTR_ENSMUSG00000033499_ENSMUST00000091829|mouse|control|control (ssRNA)
RNA: GGGAGUUCUACAGUCCGACGAUCCAGAAUUCCAAUGUUUUUUUAAGUACUUCCCGAGGGUCUUCCUGGCUUUCUGGUUGAGACUCAUUUCCUCCCGUAUCGUUGUUCUCAGGCAGAGGUUCAUAUUCUGAAUGGUCCAGAGCCCAACAGAGGAUUGAGCAUCA
B17: 40924096_40924216_925_3pUTR_ENSMUSG00000028423_ENSMUST00000098143|mouse|control|control (ssRNA)
RNA: GGGAGUUCUACAGUCCGACGAUCUCGUUGGUCUUUCUCUAAGAUUAUCCUUUGGAAUGGGGGACAUGUUGGUUUUGGGCCCUGCAUUUAUAUGCCGCUGACUCUCCUGUUUUGGUGGGUUCCUGCCUGGCCGUGGUCUGGCCCCAACAGAGGAUUGAGCAUCA
B18: chr14:89307221:89307222:+_ENSG00000165533_ENST00000346301|hu_mus|hu_hu_hu_mus_False|98_98 (ssRNA)
RNA: GGGAGUUCUACAGUCCGACGAUCUCCUGUUUGGUUAGUUCCAGGGAGCUUCAAAGAUGUGCCAGGGCGUGGGACCUGAGCAAUAGCAUUUUCAUCCAGGAUCAUUUCAGCAAUUCCUUCCUGGUCCACAUCAAUUUCAUCUAUCAACAGAGGAUUGAGCAUCA
B19: chr7:151048522:151048523:+_ENSG00000013374_ENST00000566856|hu_mus|motif|central (ssRNA)
RNA: GGGAGUUCUACAGUCCGACGAUCCUGUUUCUUAUUUAUUACGAUCUUGAUGUAAUUUUCUUGAAAUCCGAAAGUUUCAGCGGUUUGACACCUCAGGUCUCUACCAGUGACAUGCAAGCGGGUCUCCAACAAGCUUUUCUUAUCCAACAGAGGAUUGAGCAUCA
B20: chr2:160775391:160775392:-_ENSMUSG00000057133_ENSMUST00000039782|mus_hu|motif|central (ssRNA)
RNA: GGGAGUUCUACAGUCCGACGAUCAAUGAGUCCAGGAGAUACUCCUGGGAUGAGAAAUGGGUUAAAAGCCACAGGACGGCGGGUAGUUAUUGCAGGUUCAGACUGAUCAGAAAAUGGACCUGGACCAGGCUUGUCCUCAGCUAACAACAGAGGAUUGAGCAUCA
B21: chr18:33597908:33597909:-_ENSMUSG00000042834_ENSMUST00000171533|mus_mus|motif|central (ssRNA)
RNA: GGGAGUUCUACAGUCCGACGAUCUACAUCAAAAGAGUACAUGGGUAAAAUAUAGAUAUACAGACAAUUGAUGAACAUAAACGGCGGGGCUUGUUACAUCUAAAUGAAGAAAAAAAAAAACCGUGGGGGGGACUCUCAGCCUCUCAACAGAGGAUUGAGCAUCA
B22: chr2:160775391:160775392:-_ENSMUSG00000057133_ENSMUST00000039782|mus_hu|FALSE|FALSE (ssRNA)
RNA: B20 RNA with G77U, G78A, G80U, G81A
B23: chr2:29001751:29001752:+_ENSG00000213639_ENST00000296122|perfect_dup|motif|central (ssRNA)
RNA: GGGAGUUCUACAGUCCGACGAUCAGCCAAUAGCAAACAAAUGGUUUCCAAAGACUGCUUUCCUCUGUCCACAUAAUCUCCGGAGAAAAGAUAGUUGGCUUCUGGUGGGAAACCUCCAUAUUCAAAUAAUCUCAGUAAAUCUGUCAACAGAGGAUUGAGCAUCA
B24: chr18:33597908:33597909:-_ENSMUSG00000042834_ENSMUST00000171533|mus_mus|FALSE|FALSE (ssRNA)
RNA: B21 RNA with G82U, G83A, G85U, G86A
B25: chr1:38489269:38489270:+_ENSG00000183520_ENST00000537711|hu_hu|FALSE|FALSE (ssRNA)
RNA: GGGAGUUCUACAGUCCGACGAUCUUUGAAGUUACUAGAAAACGACAACAGAUUUUUGAUACAGAAUGACAAGGCUUAUCUAUAACACGUCAACGUUUUCGACGACUCUGAAAUUUAUAAAUAGCUGGGGAGUUCACCGUUUCUCAACAGAGGAUUGAGCAUCA

Positions count from the first letter of the chain named. Over roughly 24,000 sequences, “enrichment r” has its median near 0.99; the highest 2% begin near 3.7. Shown is part of a subset that was picked to be rich in the highest values.

This test addresses T1, UNK ZnF1-3 (human, UniProt Q9C0B0 31-174).
T1 sequence: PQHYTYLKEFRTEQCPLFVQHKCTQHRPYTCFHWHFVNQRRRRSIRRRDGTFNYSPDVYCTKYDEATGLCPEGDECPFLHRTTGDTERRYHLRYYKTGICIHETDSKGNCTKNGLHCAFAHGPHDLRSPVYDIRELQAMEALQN
The test is described as follows: nsRBNS (natural sequence RNA bind-n-seq); RBNS binding buffer (assumed for nsRBNS): 25 mM Tris pH 7.5, 150 mM KCl, 3 mM MgCl2, 0.01% Triton X-100, 500 ug/ml BSA, 20 U/ml SUPERase-In, 4 C; UNK is unkempt and MSI1 is Musashi-1; names of the RNAs are library labels; protein concentration not given here; high values mean tight binding.
Molecule B1 came in with a binding signal of 3.78 enrichment R.
The value for B2 was 0.956 enrichment R; that for B3 was 4.31 enrichment R.
On to B4, for which the binding signal was determined as 0.785 enrichment R.
Molecule B5 returned a binding signal of 20.8 enrichment R.
In the case of B6, the binding signal worked out at 1.11 enrichment R.
As for B7, the figure is 1.84 enrichment R; as for B8, 1.01 enrichment R; as for B9, 1.92 enrichment R.
The value for B10 was 1.49 enrichment R; that for B11 was 1.02 enrichment R; that for B12 was 0.665 enrichment R.
Take B13: the binding signal worked out at 8.87 enrichment R.
As for B14, the figure is 6.14 enrichment R.
The molecule B15 gave a binding signal of 1.25 enrichment R.
As for B16, the figure is 0.744 enrichment R.
In turn, B17 came in with a binding signal of 0.527 enrichment R.
The molecule B18 registered a binding signal of 0.79 enrichment R.
The value for B19 was 0.692 enrichment R; that for B20 was 1.1 enrichment R; that for B21 was 6.83 enrichment R.
The value for B22 was 0.911 enrichment R; that for B23 was 1.36 enrichment R; that for B24 was 7.83 enrichment R.
As for B25, the figure is 1.2 enrichment R.
